# Source: PubChem (National Center for Advancing Translational Sciences (NCATS))
# Hits are enriched below; roughly 4.7% of the tested compounds scored in any of these assays.
# D1 potentiator: Potentiators of Human D1 Dopamine Receptor: qHTS | 360,000 compounds, 0.036% hits | AID 504651, 2011 | potentiation, % at 10 µM | HEK293 TREx D1 cells, calcium flux, dopamine EC20 potentiation; in the data active means potentiation above about 30%
# Target sequence (P21728 whole entry, looked up): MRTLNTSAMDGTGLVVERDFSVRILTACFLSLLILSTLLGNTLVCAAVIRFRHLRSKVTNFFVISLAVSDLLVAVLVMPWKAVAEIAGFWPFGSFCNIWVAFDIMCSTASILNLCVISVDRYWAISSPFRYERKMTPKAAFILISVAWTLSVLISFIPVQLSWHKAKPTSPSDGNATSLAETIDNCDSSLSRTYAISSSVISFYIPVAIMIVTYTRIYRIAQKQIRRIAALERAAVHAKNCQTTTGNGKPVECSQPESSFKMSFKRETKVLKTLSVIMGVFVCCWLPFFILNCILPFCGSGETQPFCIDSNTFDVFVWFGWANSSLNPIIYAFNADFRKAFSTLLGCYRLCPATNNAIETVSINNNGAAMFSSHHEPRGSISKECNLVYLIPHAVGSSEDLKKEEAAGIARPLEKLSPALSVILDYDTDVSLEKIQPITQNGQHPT
# TRHR agonist: qHTS for Small Molecule Agonists and Allosteric Enhancers of Human TRH Receptor: Primary Screen for Agonists. 360,000 compounds, 0.18% hits. activation, % at 2 µM. AID 493084, 2011. Thyrotropin-releasing hormone receptor (Homo sapiens), P34981. TRHR cells, calcium flux fluo-8, FDSS agonist mode
#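 TRHR-expressing cells, plated overnight in medium with 10% serum, were loaded with fluo-8 calcium dye at room temperature. After a 10 s baseline, library compound was pin-added and calcium release was recorded kinetically (ex 480/em 530) as agonist response.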
# D1 antagonist: Antagonist of Human D 1 Dopamine Receptor: qHTS | AID 504652, 2011 | HEK293 TREx D1 cells, calcium flux, dopamine EC80; stronger effect = lower value | activity change, negative = inhibition, % at 10 µM | 360,000 compounds, 3.2% hits | D(1A) dopamine receptor (Homo sapiens), P21728; in the data active means activity change below about -30%
#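 HEK293 T-REx cells expressing inducible, force-coupled D1 receptor; no-wash Ca dye, 30–90 min RT. Cmpd → 180 s read at 1 Hz → EC80 DA → 180 s read.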
# TRHR PAM: qHTS for Small Molecule Agonists and Allosteric Enhancers of Human TRH Receptor: Primary Screen for Enhancers. TRHR cells, fluo-8 calcium fluorescence, EC20 TRH enhancement. Thyrotropin-releasing hormone receptor (Homo sapiens), P34981. AID 493056, 2011. 360,000 compounds, 0.66% hits. enhancement, % at 2 µM; in the data active means enhancement above about 30%
#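 TRHR-expressing cells loaded with fluo-8 calcium dye were read kinetically (ex 480/em 530) during compound addition, then stimulated with an EC20 of TRH (10 nM final). Enhancement of the Gq-mediated intracellular calcium response was scored.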
# D1 ag: Allosteric Agonists of the Human D1 Dopamine Receptor: qHTS; HEK293 T-REx D1 cells, calcium flux, agonist mode; 360,000 compounds, 1% hits; activation, % at 2 µM
#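 Inducible HEK293 T-REx D1 cells, force-coupled to calcium signalling, were plated at 4000 cells/well with tetracycline and held overnight at 30 C. After no-wash calcium dye loading, compound-evoked calcium rise over 180 s flagged agonists.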
# Numbers stand for hits; - = inactive; . = not tested or not shown; ! = not active in a repeat. Unless noted, no stated cut-off is given here; in the data, active means activation above about 30%; inactive means the rest.
SMILES,D1 potentiator,TRHR agonist,D1 antagonist,TRHR PAM,D1 ag
Cc1cn(C)c(CC(=O)Nc2cccc(C#N)c2)c1C(=O)O,-,-,-,32.1,-
COc1ccccc1NS(=O)(=O)c1cccc(NC(=O)Nc2cccc(Cl)c2)c1,-,-,-39,-,-
NS(=O)(=O)c1ccc(CCNC(=O)C2CCN(S(=O)(=O)c3ccccc3)CC2)cc1,-,-,-,-,-
Cc1ccccc1OCCN1C(=O)c2ccccc2C1=O,-,-,-,-,-
COc1ccc(OC)c(C(=O)CSc2nnc(Cc3cccs3)n2CCc2ccccc2)c1,-,-,-,-,51.3
O=C(CCC1CCN(C(=O)c2ccco2)CC1)NCc1ccc(F)cc1,-,-,-49.9,-,-
Cc1ccc(COCCN2CCN(S(=O)(=O)c3ccccc3)CCC2=O)cc1,-,-,-41,-,-
COc1ccc(CCC(=O)N2CCc3c([nH]c4ccccc34)C2c2ccc(F)cc2)cc1 (configuration not stated),-,-,-,-,-
CCCCC(C(=O)O)C(C)CC(=O)Nc1ccn(-c2ccccc2)n1 (configuration not stated),-,-,-59,-,-
COc1ccc2nc(-c3ccccc3)cc(C(=O)OCC(=O)N3CC(C)OC(C)C3)c2c1 (configuration not stated),-,-,-,40.9,-
COc1cccc(CNC(=O)CCNS(=O)(=O)c2cccc3nsnc23)c1,-,-,-73.3!,-,-
O=C(CSc1ncnc2c1oc1ccccc12)Nc1nc2ccccc2s1,-,-,-48.2,-,-
CCOC(=O)C1(Cc2cccc(OC)c2)CCN(Cc2ccc3c(c2)OCCO3)CC1,-,-,-,-,-
Cn1c(Cn2c(=O)sc3ccccc32)nnc1SCC(=O)NCc1ccco1,-,-,-,-,-
COc1ccc(C)cc1Nc1n[n+](-c2ccccc2)c(-c2c(Cl)cccc2Cl)s1,-,-,-,-,32.4
CN(C(=O)c1ccc(Oc2ccc([N+](=O)[O-])cc2)cc1)C1CCCCC1,-,-,-35,-,-
Cc1cccc(NC(=O)C2CCCN(S(=O)(=O)c3c(C)n[nH]c3C)C2)c1 (configuration not stated),-,-,-,-,-
CCN(C(=O)c1ccc2c(c1)N(Cc1cccc(Cl)c1)C(=O)c1ccccc1S2=O)c1ccccc1 (configuration not stated),-,-,-,-,-
CCc1nn2c(=O)cc(COC(=O)c3ccccc3NC(=O)COc3ccc(C)c(C)c3)nc2s1,-,-,-,-,-
Cc1ccc(-c2noc(-c3ccc(NC4CCCC4)c([N+](=O)[O-])c3)n2)cc1,-,-,-,-,-
Cc1ccc(OCCNC(=O)c2cccc(S(=O)(=O)NCc3ccccc3)c2)cc1,-,-,-34.5,-,40.6
COc1ccc(COc2ccccc2C(=O)NCc2ccccc2)cc1F,-,-,-36.9,-,-
CCC(Cn1nnc2ccccc2c1=O)NC(=O)Nc1cccc(Cl)c1 (configuration not stated),-,-,-,-,-
C/C(=N\OCC(=O)OCC(=O)NC(=O)c1ccccc1)c1ccc2c(c1)OCO2,-,-,-40,-,-
Cc1ccc(NC(=O)CCc2nc(-c3ccccc3F)no2)c(C)c1,-,-,-,-,-
SMILES,D1 potentiator,TRHR agonist,D1 antagonist,TRHR PAM,D1 ag
O=C(NC1CC(=O)N(c2ccccc2)C1)c1ccc(S(=O)(=O)N2CCCCC2)cc1 (configuration not stated),-,-,.,-,-
O=C(NCc1ccc(F)cc1)c1c(O)nc2ccccn2c1=O,-,-,-,-,-
Cc1cc(NC(=O)CN2C(=O)c3ccccc3S2(=O)=O)no1,-,-,-,30,-
Cc1ccc(C)c(NC(=O)c2nnn(Cc3ccccc3)c2N)c1,-,-,-,-,-
CCOC(=O)c1cc2c(C)n(-c3ccc(C)cc3)c(C)c2ccc1=O,-,-,-58,-,-
N#CN1CCC(NS(=O)(=O)c2cccc(C(F)(F)F)c2)CC1,-,-,-,-,-
CSc1nc2c(c(=O)[nH]c(=O)n2C)n1Cc1ccccc1,-,-,-,31,-
CC(=O)Nc1ccc(/C=C(\C#N)C(=O)NCc2ccccc2)cc1,-,-,-,-,-
NC(=S)N/N=C/c1cccc(O)c1O,-,-,-,-,-
C=CCN=C1S/C(=C\c2ccc(Cl)cc2)C(=O)N1CC=C,-,-,-,-,-
O=C(c1ccccc1)N1CCc2cc(CNS(=O)(=O)c3ccccc3Cl)ccc21,-,-,-,-,-
CN1CCN(c2ncc(CN3C(=O)c4ccccc4C3=O)s2)CC1,-,-,-,-,-
COc1ccccc1NC(=O)C1CCCN(C(=O)Nc2ccc(F)cc2)C1 (configuration not stated),-,-,-81.5,-,-
CCOC(=O)c1c(S(=O)(=O)N2CCCC(C(=O)Nc3ccc(C)cc3C)C2)c(C)n(CC)c1C (configuration not stated),-,-,-,-,-
CC(C)(C)OC(=O)NCc1nnc(-c2nc3ccccc3[nH]2)o1,-,-,-,-,-
CC(c1ccccc1)C1CC(=O)N(CC(=O)O)C1=O (configuration not stated),-,-,-32,-,-
CC(=O)Nc1ccc2c(c1)CN(c1cc(C)ccc1C)CO2,-,-,-37,-,-
FC(F)(F)c1cc(Cl)c2nnc(-c3ccccn3)n2c1,-,-,-,-,-
O=C(COC(=O)c1ccc(S(=O)(=O)NCc2ccco2)cc1)NCc1ccc(F)cc1,-,-,-41,-,-
COc1ccc(OC)c(S(=O)(=O)NCCc2sc(-c3cccnc3)nc2C)c1,-,-,-,-,-
Cc1ccc(NC(=O)N2C3CCCC2CC(NC(=O)C2CC2)C3)cc1 (configuration not stated),-,-,-,30,-
COc1ccc(CCNC(=O)CCc2cn(Cc3ccc(C)cc3)c3ccccc23)c(OC)c1OC,-,-,-,-,-
CCOP(=O)(c1ccccc1)c1nc(-c2ccc(F)cc2)oc1N1CCCCC1 (configuration not stated),-,-,-,-,32.9
COc1cc2oc(=O)c(CC(=O)N3CCCCC3)c(C)c2cc1Cl,-,-,-,-,-
